An excerpt weighted towards active compounds, which were near 3.6% of everything screened.
FAS-TE inh = inhibitors of human fatty acid synthase thioesterase domain | recombinant FAS-TE, OMFH fluorogenic substrate, fluorescence endpoint | inhibition, % at 15 µM | 0.67% of 360,000 active | AID 602261 | P49327;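 active means compounds whose normalised, plate-corrected inhibition of enzyme fluorescence in the single-dose primary screen is 50% or more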;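 further: 0% = DMSO with enzyme and 100% = substrate without enzyme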
CRFBP-R2 block = CRF-BP/CRF-R2 complex antagonism | inhibition, % at 11.8 µM | HEK293 CRF-R2/CRF-BP, CRF-induced calcium fluorescence | 0.59% of 350,000 active;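 active means inhibition of the ligand-induced calcium signal above about 50% at the single tested concentration, limit read from the data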
NadD inh = NadD (S. aureus) enzyme inhibition; inhibition, % at 20 µM; purified NadD enzyme, colorimetric absorbance read-out; 0.78% of 360,000 active; AID 602399; in the data active means inhibition above about 26%
CendR NRP1 mod = NRP-1/CendR interaction modulation | 0.85% of 360,000 active | AID 602438 | inhibition, % at 25 µM | FAM-RPARPAR peptide binding to NRP-1, fluorescence polarization | O14786;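 active means inhibition or corrected inhibition above about 18%, plus a signal ratio from 0.5 to 1.5, limit read from the data, passing the limit was not always enough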
Myeloid diff 2 = promotes myeloid progenitor differentiation. AID 624256. 1% of 360,000 active. calls only at 10 µM. ER-HoxA9 myeloid progenitors, lysozyme-GFP differentiation, flow cytometry;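 active means normalized GFP-positive differentiation at or above the plate's own cutoff, the solvent-only control mean plus 3 SD; inconclusive means no clear call, values can overlap the other calls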;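 further: cells exposed to compound for four days before flow analysis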
* = called active by the depositor; i = inactive; ? = inconclusive; nt = no result shown; + = active, no number.

SMILES | FAS-TE inh | CRFBP-R2 block | NadD inh | CendR NRP1 mod | Myeloid diff 2
O=C(NCCCCc1ccccc1)C12CN(Cc3ccccc3)CC1C(c1cccc([N+](=O)[O-])c1)=NO2 (stereo not drawn) | 39 | -10 | 1 | 9 | i
COCCNC(=O)C(c1ccc(C)o1)N(CCOC)C(=O)Cn1nnc2ccccc21 (stereo not drawn) | -1 | -12 | -4 | 17 | i
COc1ccc(/C=N/NC(=O)CCSc2nc3ccccc3s2)cc1OC | 11 | -27 | -1 | -3 | i
COc1ccc(C(=O)c2ccccc2)c2c(O)ccc(C(=O)c3ccccc3)c12 | 4 | 15 | 31* | -11 | i
Cc1[nH]c2ccccc2c1/C=N/Nc1ccc([N+](=O)[O-])cc1S(=O)(=O)Nc1ccc(Cl)cc1 | 17 | -141 | 38* | -189 | +
Cc1cc(=O)[nH]c(SCC(=O)Nc2ccc(Br)cc2)c1C#N | 20 | 63* | 7 | -1 | i
Cc1cc(C)cc(Nc2c(F)c(F)c(F)c(F)c2C(=O)O)c1 | -1 | 52* | -3 | -16 | i
COc1cc2c(c(OC)c1OC)-c1c(cc3c(c1OC)OCO3)C[C@H](C)[C@@](C)(O)C2 | 2 | 8 | 3 | -16 | i
O=C(/C=C1\NC2(CCCC2)Cc2ccccc21)C(=O)N/N=C/c1ccc(O)c(O)c1 | 11 | -69 | 38* | 0 | i
Cc1cccc(C)c1N(Cc1ccccc1F)S(C)(=O)=O | 1 | -9 | -3 | 6 | i
Cn1c(SCC(=O)C(C)(C)C)nnc1-c1ccc(F)cc1 | 1 | -17 | 7 | -2 | i
CN1CCN(C2CN(Cc3ccc(F)cc3)S(=O)(=O)C2)CC1 (stereo not drawn) | -14 | nt | -6 | 12 | i
CCN(CC)C(=O)Cn1cc(C(=O)C(=O)Nc2ccc3c(c2)OCO3)c2ccccc21 | 10 | 15 | 2 | -27 | i
Cc1cccc(C)c1NC(=O)C(c1ccccc1)N(C)CCc1ccccc1 (stereo not drawn) | 16 | nt | -2 | 13 | i
CCOC(=O)C1CCCN(C2CC(=O)N(c3ccccc3)C2=O)C1 (stereo not drawn) | -10 | 67* | -5 | -1 | i
Cc1cc(C)n(CCC(=O)N/N=C/c2c(O)ccc3ccccc23)n1 | 6 | -3 | 0 | 34* | i
Cc1cc(C(=O)Nc2cccc3cccnc23)ccc1[N+](=O)[O-] | 19 | -1 | 3 | -2 | i
COc1ccc(C2=NN(C(=O)COc3ncnc4ccccc34)C(c3ccco3)C2)cc1 (stereo not drawn) | 12 | -4 | 7 | -1 | i
Cc1cccc(C(O)c2ncc(-c3ccccc3F)[nH]2)c1C (stereo not drawn) | -5 | nt | -1 | 30* | i
CC(NNC(=S)N1CCN(c2ccccn2)CC1)c1nccc2ccccc12 (stereo not drawn) | -6 | 8 | 5 | 24* | ?
CCOc1cc(/C=C2\C(=N)N3N=C(S(C)(=O)=O)SC3=NC2=O)ccc1OCCOc1cccc(OC)c1 | 9 | 27 | 31* | -79 | i
FC(F)(F)c1ccccc1-c1nc(-c2ccncc2)no1 | 6 | 57* | -1 | 4 | i
CC(=O)Oc1ccc(Cn2c(C)c(C(=O)NCCC#N)sc2=O)cc1 | -2 | nt | -4 | 9 | i
CCC(C)(C)C1CCc2[nH]nc(C(=O)NC(C)C)c2C1 (stereo not drawn) | -1 | 6 | -4 | 14 | i
Cc1cccc(S(=O)(=O)NC(=O)C2(C)CCN2C(=O)Cc2cccs2)c1 (stereo not drawn) | -10 | nt | 0 | -4 | i
SMILES | FAS-TE inh | CRFBP-R2 block | NadD inh | CendR NRP1 mod | Myeloid diff 2
CCN1C(=O)/C(=C/c2cn(-c3ccccc3)nc2-c2cccnc2)SC1=S | -33 | -21 | 10 | 100 | i
COc1ccc(N2CCN(C(=O)CCCCCn3c(=S)[nH]c4ccc(N5CCOCC5)cc4c3=O)CC2)cc1 | 17 | 34 | 10 | 15 | i
O=C(COC(=O)Cc1ccc(Br)cc1)NCc1cccs1 | -6 | 21 | -5 | 12 | i
O=C(Nc1cc(C(F)(F)F)ccc1-n1cncn1)c1ccc(Cl)cc1 | 11 | 82* | 2 | -26 | i
COc1ccc(NC(=O)c2cc(C3CCCCN3S(=O)(=O)c3cn(C)cn3)on2)c(C)c1 (stereo not drawn) | -8 | nt | 3 | 4 | i
Cc1nc(-n2nnc3cc(C)c(C)cc32)c2c3c(sc2n1)CCCC3 | 26 | -22 | 2 | 1 | +
O=C(NCCn1c(C(F)(F)F)nc2ccccc21)[C@H]1CCCN1c1nc(CN2CCCCC2)cs1 | -9 | 3 | -1 | -2 | i
Cc1cccnc1NC(=O)c1ccc(COc2ccccc2)o1 | -5 | 2 | -3 | -4 | i
CCOC(=O)c1ccc(NC(=O)CN2C(=O)CSC2=O)cc1 | -8 | 102* | 7 | -5 | i
CCC(=O)NC(=S)Nc1ccc(NC(=O)c2ccc(Br)o2)cc1 | 2 | -32 | -5 | 11 | i
Cn1c(Nc2ccc(Cl)cc2F)nc2cc(-c3ccccc3)sc2c1=O | 15 | nt | 2 | -17 | i
CCN(CC)CCn1c(NCc2cccc(OC)c2OC)nc2ccccc21 | -3 | 1 | -8 | 21* | i
COCCOc1ccc(C(F)(F)F)cc1NC(=O)COC(=O)c1ccc(N2CCCC2=O)cc1 | 1 | -5 | 0 | 7 | i
Cc1cc2c(NCCc3ccccc3)ncnc2s1 | 3 | 5 | -2 | -13 | +
O=S(=O)(Nc1nc2ccccc2nc1NCc1ccco1)c1cccs1 | -2 | -11 | 12 | -30 | +
Cc1c2c(cc3c1[nH]c1ccccc13)C=NCC2 | -153 | 9 | -2 | -169 | +
[O-][n+]1c2c(c3c4non(O)c4ccc31)CCCC2 | -155 | 53* | -2 | 10 | nt
COc1ccc(NC(=O)COc2ccccc2C(=O)NCC(c2ccccc2)N(C)C)cc1Cl (stereo not drawn) | 7 | -15 | -3 | 11 | i
COc1ccc(-c2ccc(OC)c([C@H]3[C@H]4C=CC[C@@H](C)[C@@H]4C(=O)N3Cc3ccccc3)c2)cc1OC | 36 | 0 | 9 | 0 | i
Cn1c(CNc2ccccc2O)nc2ccccc21 | -2 | -8 | 1 | -2 | +
Cc1noc(NS(=O)(=O)c2ccc(NS(=O)(=O)c3ccc(C(C)(C)C)cc3)cc2)c1C | -3 | -4 | -2 | 0 | i
CC(=O)Nc1ccc(NC(=O)C(C)OC(=O)C2CCCCC2)cc1 (stereo not drawn) | -4 | 52* | -8 | 2 | i
Cc1ccc(S(=O)(=O)N[C@@H](Cc2ccccc2)C(=O)N2CCC[C@@H]2C(=O)O)cc1 | -3 | -4 | 0 | 2 | i
COc1ccc(CC(N)c2csc(Nc3cc(NCCCO)ncn3)n2)cc1 (stereo not drawn) | -5 | nt | -7 | -9 | +
